IL-1B inflam inh – inflammasome signaling inhibition, IL-1 beta readout; THP-1 LPS/ATP IL-1B secretion, AlphaLISA, 16 h; stronger effect = lower value; activity change, % at 57.5 µM; 360,000 tested, 4.7% active; AID 743279; in the data active = activity change below about -50%; inconclusive = mostly about -30% to -49%
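THP-1 cells pretreated 1 hr with compounds (up to 57.5 uM final), then stimulated with LPS (250 ng/mL final) plus ATP (1.25 mM final); secreted IL-1B measured by AlphaLISA after 16 hr, decreased signal indicating inhibition.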
Gal4-VP16 FLuc – counter-screen for ROR gamma inhibitors: Gal4-VP16 reporter; AID 2546; 310,000 tested, 3.5% active; Potency, µM (top dose mostly 53.6 µM), inactives show at the highest dose activity, negative = inhibition, usual class: inhibitors; Drosophila S2 Gal4-VP16 UAS-luciferase, luminescence, 20 h;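 note: Gal4-VP16 expression switched on by copper sulfate through the metallothionein promoter; potency is the fitted concentration of half-maximal effect; nearly all actives have a fitted effect of over 50% in size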
TDP1 cell noCPT – qHTS for Inhibitors of human tyrosyl-DNA phosphodiesterase 1 (TDP1): qHTS in cells in absence of CPT; DT40 Tdp1-/- hTDP1 cells, no CPT, ATP luminescence, 48 h; Potency, µM (series often up to 46.2 µM), for inactives: at the highest dose activity change, negative = growth inhibition, most hits filed as inhibitors; 420,000 tested, 15% active; note: potency is the fitted concentration of half-maximal effect; nearly all actives have a fitted effect of over 55% in size
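Chicken DT40 Tdp1-/- cells stably complemented with human TDP1 were seeded at 400 cells/well with DMSO in place of 20 nM camptothecin. After compound pinning, cells grew at least 48 hr at 37 °C; viability read by CellTiter-Glo luminescence.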
ELG1 repair inh – inhibitors of ELG1-dependent DNA repair in HEK293T cells | HEK293T ELG1-luciferase reporter, luminescence, 16 h; DNA damage induced by 5-fluorouridine | Potency, µM (series often up to 46.1 µM), for inactives: at the top dose activity change, negative = inhibition, usual class: inhibitors | 330,000 tested, 2.3% active; note: potency is the fitted concentration of half-maximal effect; nearly all actives have a fitted effect of over 55% in size
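Cells (2,000 per well) received 5-fluorouridine plus test compound or DMSO and were incubated 16 hr at 37 °C, 5% CO2. Luciferase activity was read by luminescence 30 min after ONE-Glo addition; signal suppression marked inhibition of damage-induced ELG1 function.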
DT40 TDP1 CPT – growth inhibition of DT40 Tdp1-/-;hTDP1 cells with camptothecin (screen for TDP1 inhibitors). chicken DT40 Tdp1-/-;hTDP1 cells + 20 nM CPT, ATP luminescence, 48 h. Potency, µM (top dose mostly 46.2 µM), for inactives: at the top dose activity change, negative = growth inhibition, usual class: inhibitors. 420,000 tested, 12% active; note: potency is the fitted concentration of half-maximal effect; nearly all actives have a fitted effect of over 55% in size
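Cell growth measured by CellTiter-Glo luminescence after a minimum 48 h, 37 C compound exposure with 20 nM CPT in Tdp1-knockout DT40 cells stably expressing hTDP1, seeded 400/well; qHTS titration format.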
RORg inh – inhibitors of mouse ROR gamma transcriptional activity | 310,000 tested, 5.4% active | Potency, µM (highest dose often 53.6 µM), without a hit: top-dose activity change, negative = inhibition, hits mostly inhibitors | P51450 | Drosophila S2 Gal4-RORgamma UAS-luciferase reporter, 20 h; note: potency is the fitted concentration of half-maximal effect; nearly all actives have a fitted effect of over 60% in size
Target sequence (P51450 whole entry, looked up, the tested form may be a part): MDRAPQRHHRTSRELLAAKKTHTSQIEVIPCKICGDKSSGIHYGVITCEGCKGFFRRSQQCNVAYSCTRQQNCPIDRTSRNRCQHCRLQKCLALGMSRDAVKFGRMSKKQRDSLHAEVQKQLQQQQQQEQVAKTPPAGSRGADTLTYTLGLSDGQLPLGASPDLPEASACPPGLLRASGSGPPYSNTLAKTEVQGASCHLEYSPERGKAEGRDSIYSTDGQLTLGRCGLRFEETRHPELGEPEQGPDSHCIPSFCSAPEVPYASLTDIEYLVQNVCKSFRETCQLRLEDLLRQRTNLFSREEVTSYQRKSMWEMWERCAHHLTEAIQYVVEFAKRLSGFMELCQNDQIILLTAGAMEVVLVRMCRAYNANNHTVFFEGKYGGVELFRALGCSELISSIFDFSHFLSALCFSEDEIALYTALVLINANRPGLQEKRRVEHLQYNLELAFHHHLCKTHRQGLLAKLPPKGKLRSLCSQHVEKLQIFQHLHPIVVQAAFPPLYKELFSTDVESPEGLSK
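Stable Schneider cell line, Gal4 DNA-binding domain fused to ROR gamma, UAS-luciferase. Cmpd 1 hr RT → CuSO4 700 uM final → 20 hr RT → luciferase reagent 10 min → luminescence.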
An asterisk follows results filed as active; i = inactive; ? = inconclusive; / = no result shown; ! = not active in a repeat; [ ] = remark or other dose. Hits are enriched below; roughly 21% of the tested compounds scored in any of these assays. Unless noted, calls come from the whole dose curve; as a rule, active = well fitted curve in the direction sought with a large enough effect; inconclusive = small, poorly fitted or top-dose-only effect, or another doubt; inactive = no such curve, though single readings can be large; an effect the other way counts as inactive or inconclusive. % is set by controls: 0 for no effect and ±100 for the full control effect.

SMILES	IL-1B inflam inh	Gal4-VP16 FLuc	TDP1 cell noCPT	ELG1 repair inh	DT40 TDP1 CPT	RORg inh
COC(=O)[C@]1(C)N[C@H](CN(C)S(=O)(=O)c2ccc(-c3ccccc3)cc2)[C@@H]2C(=O)N(C)C(=O)[C@@H]21	-4.4	/	-7.8%	-3.1%	-19.0%	/
Cc1ccc(Cc2c(-c3ccc(Cl)cc3)nc3ccc(Cl)cn23)cc1	6.2	/	20.6µM*	/	?	/
COc1ccc(C(=O)C[C@@H]2OC3CCCCC3N2S(=O)(=O)c2ccc(C)cc2)cc1OC (stereo partly drawn)	-11.5	/	16.4µM*	/	16.4µM*	/
COc1ccc(-c2cc(C3CCN(c4cc(Cl)nc(N)n4)CC3)[nH]n2)cc1	?	-23.9%	23.1µM*	?	23.1µM*	?
CCn1cc(C(=O)N2CCN(c3ccc(F)cc3)CC2)c(=O)c2cc(S(=O)(=O)N3CCOCC3)ccc21	/	/	1.9%	/	-2.9%	/
O=C(c1cccs1)N1CCN(S(=O)(=O)c2ccccc2)CC1	15.3	11.1%	1.3%	?	-15.1%	23.9%
COc1ccc2c(c1)-c1nc(N)sc1CC2	10.3	21.9%	-16.5%	-4.8%	-11.3%	23.6%
Cc1ccc(C(C(=O)NCc2ccc(F)cc2)N(Cc2ccco2)C(=O)c2snc(C(N)=O)c2N)o1 (stereo not drawn)	-70.6*	-2.9%	14.6µM*	20.6µM*	14.6µM*	14.0%
CCN1CCN(C(=O)c2cc(COc3ccc(C(C)=O)cc3OC)on2)CC1	12.2	9.3%	-3.4%	?	2.8%	-0.6%
O=C(N/N=C1/C[C@@H](O)[C@@H](O)[C@@H]2[C@@H]3C(=O)N(C4CCCCC4)C(=O)[C@H]3CC[C@H]12)OCc1ccccc1	/	11.8%[10 µM]	/	/	/	15.9%[10 µM]
Cc1ncc2c(c1CNS(=O)(=O)N(C)C)CCN(C(=O)/C=C/c1ccccc1Cl)C2	/	/	?	/	6.0%[9.04 µM]	/
CCc1cc(-c2[nH]ncc2-c2ccc(OC)cc2)c(O)cc1O	-83.0*	1.6%	18.4µM*	?	?	-13.0%
COC(=O)C1=C(C)NC(C)=C(C(=O)OC)C1c1ccc2ccccc2n1	9.5	8.6%	-16.6%	25.8%	-7.2%	-8.8%
CCOC(=O)c1csc(NC(=O)c2cccs2)n1	-19.0	-3.5%	-19.3%	?	3.2%	0.0%
O=C(/C=C/c1ccc(Cl)cc1)OCC(=O)c1ccc[nH]1	5.5	/	3.2%	?	-0.5%	/
CN1c2ccc(Cl)cc2C(=O)NC1c1ccc([N+](=O)[O-])s1 (stereo not drawn)	-6.5	?	23.1µM*	20.6µM*	20.6µM*	-5.2%
COc1ccc(NC(=O)c2ccco2)c2ccccc12	-2.0	13.0%	-1.1%	8.9%	-22.9%	-13.1%
O=C(/C=C/c1cccc(C(F)(F)F)c1)Nc1cccc(C(F)(F)F)c1	-92.4*	?	23.1µM*	-11.7%	23.1µM*	?
CNc1ncnc2ccc(-c3ccc4c(c3)OCO4)cc12	/	0.2%	18.4µM*	/	23.1µM*	0.1%
COCCNC(=S)N1CCN(c2nc(-c3ccccc3)cs2)CC1	-10.8	1.9%	18.4µM*	-10.5%	?	16.8%
CC(C)CCn1c(SCC(=O)NC2CCS(=O)(=O)C2)nc2cc(Cl)ccc2c1=O (stereo not drawn)	-17.7	/	-14.6%	?	-6.0%	/
COc1cc(/C=N/NC(=O)c2cccnc2)ccc1OCC(=O)Nc1ccc(C)cc1	13.7	-7.1%	-23.3%	10.2%	18.8%	8.1%
COCCCNC(=S)N/N=C/c1ccc(O)cc1O	/	-25.6%	?	-26.2%	?	-36.6%
CCc1cccc(C)c1NC(=O)CN1C(=O)C2(SCC(=O)N2c2cc(C)cc(C)c2)c2ccccc21 (stereo not drawn)	/	/	16.4µM*	/	18.4µM*	/
Cc1cccc(C)c1O	/	-0.4%	/	/	/	25.5%
SMILES	IL-1B inflam inh	Gal4-VP16 FLuc	TDP1 cell noCPT	ELG1 repair inh	DT40 TDP1 CPT	RORg inh
CC(c1ccccc1)N1CCn2c(nc3cc(NC(=O)NC4CCCCC4)ccc32)C1 (stereo not drawn)	76.8	-3.7%	22.4µM*	?	22.4µM*	1.3%
CCOC(=O)c1ccc(NC(=S)N2CCCC(C)C2)cc1 (stereo not drawn)	21.8	?	?	11.8%	-1.3%	12.6µM*
COc1ccc(O[C@H]2C=C[C@@H](c3ccccc3)O[C@H]2CO/N=C2/[C@H]3O[C@@H]3[C@@H](O)[C@H]3[C@H]2CCn2c(=O)n(-c4ccccc4)c(=O)n23)cc1	/	-7.8%[10 µM]	/	/	/	-1.5%[10 µM]
Cc1cccc(N=c2c([N+](=O)[O-])nn(-c3ccc(Cl)cc3)n2O)c1	22.2	?	0.8%	-3.5%	4.2%	5.7%
CCOC(=O)c1ccc(NC(=O)CCS(=O)(=O)Cc2ccccc2)cc1	6.8	-2.3%	2.7%	2.2%	25.0%	0.1%
COc1ccc(N2CCN(C(=O)c3nn(C)c4c3CS(=O)(=O)c3ccccc3-4)CC2)cc1	17.6	-1.5%	?	-5.1%	23.1µM*!	40.3%
COc1cc(C2Oc3ccccc3C=C2[N+](=O)[O-])cc(OC)c1OC (stereo not drawn)	-103.5*	12.6µM*	2.59µM*	?	3.26µM*	?
CC1CCC2(CC1)NC(=O)N(CC(=O)Nc1cccc(S(=O)(=O)N(C)c3ccccc3)c1)C2=O (stereo not drawn)	?	/	29.1µM*	/	18.4µM*	/
Cc1ccc(C)c(CNC(=O)CCn2cccn2)c1	/	/	-16.8%	/	-0.8%	/
CC1=C(C(=O)N(C)C)CC(CC(=O)NCc2cccc3ccccc23)C(=O)N1Cc1ccc(F)cc1 (stereo not drawn)	-24.2	/	?	/	-6.8%	/
CC1CCCC(NC(=S)Nc2ccc(SC(F)F)cc2)C1C (stereo not drawn)	-0.7	5.01µM*	?	2.0%	?	0.501µM*
Cc1ccc(-c2noc(N=O)c2NO)cc1	-95.9*	0.631µM*	23.1µM*	?	20.6µM*	0.708µM*
CCc1cc2c(COC(=O)c3cccc(NS(C)(=O)=O)c3)cc(=O)oc2cc1O	-12.8	-9.1%	10.3µM*	?	16.4µM*	-3.5%
CCc1nn2c(=O)cc(COC(=O)c3ccccc3NC(=O)C3CCCCC3)nc2s1	/	/	-26.4%	/	6.4%	/
CCOc1ccc(S(=O)(=O)/N=C(/Nc2ccc(C(C)=O)cc2)c2ccccc2)cc1	-11.6	/	13µM*	?	23.1µM*	/
COc1cc(NC(=O)CCc2nc3cccnc3n2Cc2cccs2)cc(OC)c1OC	/	/	16.4µM*	/	16.4µM*	/
COc1ccc(C(=O)/C=C2/c3ccccc3CC(C)(C)N2C)cc1OC	0.0	-7.2%	16.4µM*	?	?	?
